Compounds with a hit are over-represented: about 2.5% of the library has one in this group of screens.
Cruzain inh Det: qHTS Assay for Promiscuous and Specific Inhibitors of Cruzain (with detergent); hit rate 0.43% among 200,000; Potency, µM, usual class: inhibitors; Cruzipain (Trypanosoma cruzi), P25779; purified cruzain, Z-FR-AMC fluorescence, 0.01% Triton; AID 1478, 2009; also: nearly all actives have a fitted effect of over 40% in size
Target sequence (P25779 123-467 limits assumed): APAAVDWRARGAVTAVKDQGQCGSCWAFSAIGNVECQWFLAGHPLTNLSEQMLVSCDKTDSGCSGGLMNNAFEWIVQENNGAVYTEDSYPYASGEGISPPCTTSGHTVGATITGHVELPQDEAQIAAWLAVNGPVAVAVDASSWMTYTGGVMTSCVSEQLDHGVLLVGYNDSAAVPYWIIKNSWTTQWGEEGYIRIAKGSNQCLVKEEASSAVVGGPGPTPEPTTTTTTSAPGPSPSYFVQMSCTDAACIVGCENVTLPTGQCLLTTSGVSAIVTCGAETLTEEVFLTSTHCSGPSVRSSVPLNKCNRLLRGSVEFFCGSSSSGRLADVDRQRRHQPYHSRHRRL
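Cysteine protease activity tested under reducing, mildly acidic conditions (100 mM sodium acetate pH 5.5, 5 mM DTT) plus 0.01% Triton X-100. Cruzain 1.5 nM; substrate Z-FR-AMC 2 uM; 15 min compound preincubation at room temperature.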
Cruzain noTriton: qHTS Assay for Promiscuous and Specific Inhibitors of Cruzain (without detergent). Cruzipain (Trypanosoma cruzi), P25779. purified cruzain, Z-FR-AMC fluorescence, no detergent. Potency, µM, most hits filed as inhibitors. hit rate 2.3% among 200,000. AID 1476, 2009; also: nearly all actives have a fitted effect of over 40% in size
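Detergent-free condition (0.00005% Triton X-100) in acetate buffer pH 5.5 with DTT. 1.5 nM enzyme and compound were pre-mixed 15 min, then 2 uM Z-FR-AMC substrate added; reaction progress from fluorescence change between first and third reads (60 s).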
Numbers stand for hits; . = inactive; ? = inconclusive. Calls follow the shape of the dose curve; as a rule, active = well fitted curve in the direction sought with a large enough effect; inconclusive = small, poorly fitted or top-dose-only effect, or another doubt; inactive = no such curve, though single readings can be large; an effect the other way counts as inactive or inconclusive.

SMILES | Cruzain inh Det | Cruzain noTriton
O=C1OCCN1C(=O)[C@H]1[C@H](c2ccc(Cl)cc2)C(c2ccc(F)cc2)=NN1c1ccccc1 | . | ?
CCc1ccc(NCc2cc3cc4c(cc3n(CC(=O)Nc3cccc(OC)c3)c2=O)OCO4)cc1 | . | 25µM
Cc1cc(/C=C2/C(=O)N(C)C(=S)N2C)c(C)n1C1CC1 | . | .
O=C(NC(=S)Nc1nc2c(s1)CSc1ccccc1-2)c1ccccc1 | . | 7.9µM
O=C(CSc1nnc(NC(=O)c2ccccc2Cl)s1)Nc1ccc2c(c1)oc1ccccc12 | . | 4µM
COc1cccc(/C=N/NC(=O)c2ccc(=O)n(C)c2)c1O | . | .
CCN(CC)S(=O)(=O)c1ccc(/C=C/C(=O)OCC(=O)Nc2cccc3ccccc23)cc1 | . | .
O=C(COC(=O)/C=C/c1nc2ccccc2s1)Nc1cccc2ccccc12 | . | 6.31µM
O=C(Nc1ccccc1-c1nnn(CC(=O)N2CCCc3ccccc32)n1)c1ccc(Cl)cc1 | . | 32µM
O=C(Nc1nnc(C2CC2)s1)c1cc(S(=O)(=O)N2CCN(c3ccccc3)CC2)ccc1Cl | . | ?
c1ccc2c(c1)ccc1cc3c(ccc4ccccc43)cc12 | . | .
O=C(CCCCn1c(=O)c2ccccc2n(Cc2ccccc2F)c1=O)NCc1ccc2c(c1)OCO2 | . | .
Cc1ccc(NC(=O)c2ccc(OC(=O)CCN3C(=O)c4ccccc4C3=O)cc2)cc1 | . | ?
CCn1c(C)c(C2N3CC4(C)CN2CC(C)(C3)C4=O)c2ccccc21 (configuration not stated) | . | .
CC1=C(C(=O)Nc2ccc(C)cc2C)C(c2cc(Br)ccc2F)n2ncc(C(=O)Nc3ccc(C)cc3)c2N1 (configuration not stated) | . | .
CCCn1c2c(c(O)c(C(=O)NCc3ccccc3)c1=O)CCCC2 | . | .
Cc1onc(-c2ccccc2Cl)c1C(=O)Nc1nc2c(s1)CCCC2 | . | 25µM
CC(NC(=O)Cc1ccc(NC(=O)N2CCCCc3ccccc32)cc1)c1ccccc1 (configuration not stated) | . | .
Cn1c(=O)n(CC(=O)O)c(=O)c2c1nc1n2CCCN1c1ccc(Cl)cc1 | . | .
Cc1nn(-c2ccccn2)c2c1C(c1ccccc1Cl)C1=C(N2)c2ccccc2C1=O (configuration not stated) | . | .
Cc1ccc(N2CC(c3nnc(Cc4ccc(F)cc4Cl)o3)CC2=O)cc1 (configuration not stated) | . | .
Nc1c(-c2nc(-c3ccc4c(c3)OCO4)cs2)c2ccccn2c1C(=O)c1ccccc1 | . | 4µM
CC1COC2=C1C(=O)C(=O)c1c2ccc2c1CCCC2(C)C (configuration not stated) | . | ?
Clc1cccc(-c2cc3nc4c(c(N5CCNCC5)n3n2)CCCC4)c1 | . | 25.1µM
CCC(C)n1c(=N)c(S(=O)(=O)c2ccc(C)cc2)cc2c(=O)n3cc(C)ccc3nc21 (configuration not stated) | . | .
SMILES | Cruzain inh Det | Cruzain noTriton
CCOc1ccc(S(=O)(=O)N2CCN(c3cc(Cl)ccc3Cl)CC2)c2ccccc12 | . | 10µM
CNC(=S)N/N=C/c1cn(Cc2c(F)cccc2Cl)c2ccccc12 | . | 32µM
CCN1CC=C2C(C1)C(c1ccc(Cl)s1)C(C#N)=C(N)C2(C#N)C#N (configuration not stated) | 25µM | 25µM
COC(=O)c1c(-c2ccc(C)cc2)csc1NC(=S)NC(=O)c1cc(OC)cc(OC)c1 | . | 4µM
Cn1c(=NC(=O)c2ccc(S(=O)(=O)N3CCCc4ccccc43)cc2)sc2cc(S(C)(=O)=O)ccc21 | . | .
COc1ccc2c(c1)c1c(c(=O)n(Cc3ccccc3)c(=O)n1Cc1ccc(C)cc1)n2C | . | .
O=C(Nc1ccc(Cl)cc1F)c1ccc(COc2c(F)c(F)c(F)c(F)c2F)o1 | 20µM | ?
O=C1OCCN1C(=O)[C@H]1[C@H](c2ccc(F)cc2)C(c2ccc(F)cc2)=NN1c1ccccc1 | . | ?
O=C1OCCN1C(=O)[C@H]1[C@H](c2ccccc2)C(c2ccccc2)=NN1c1ccccc1 | . | ?
CCn1c(SCC(=O)Nc2oc(-c3ccccc3)c(-c3ccccc3)c2C#N)nnc1-c1cc(OC)cc(OC)c1 | . | 7.94µM
O=[N+]([O-])c1cccc(/C=C/c2nc(C=Nc3ccccc3)c(O)o2)c1 | . | 13µM
COc1ccccc1/C=N/NC(=O)c1ccccc1NS(=O)(=O)c1ccc(C)cc1 | . | .
O=Nc1c(O)[nH]c2ccccc12.[Cu].[O-]/N=C1/C(=[OH+])Nc2ccccc21 | . | .
COC(=O)c1sccc1S(=O)(=O)N(CC(=O)Nc1cc(C)ccc1C)c1ccc(C)c(C)c1 | . | .
O=C(NCc1ccc(Cl)cc1)C1CCN(S(=O)(=O)c2cc([N+](=O)[O-])ccc2Cl)CC1 | . | .
CSc1nsc(/C=C/Nc2ccc(Cl)cc2)c1C#N | . | ?
CSc1ccc(CCNC(=O)C2=C(C)C(=O)OC23CCCCC3)cc1 | . | .
COc1ccc(NC(=O)C2=C(C)Nc3nc(SCc4ccccc4C)nn3C2c2cc(OC)c(O)c(OC)c2)cc1 (configuration not stated) | . | 10µM
CCOC(=O)c1c(C2COc3ccccc3O2)csc1N (configuration not stated) | . | .
O=C1CC(c2ccc(F)cc2)Cc2nc(N3CCc4ccccc43)ncc21 (configuration not stated) | . | ?
CC(C)(C)OC(=O)NCCCC1=CC2=CC(=O)C(C)(OC(=O)c3cnc4ccccc4n3)C(=O)C2=CO1 (configuration not stated) | . | .
COc1cccc(NC(=O)NCc2ccc3c(c2)CCN3C(=O)c2ccccc2)c1 | . | .
O=[N+]([O-])c1ccc(N2CCNCC2)cc1NC1CC1 | . | .
Cc1ccc(OCC(=O)NCC2(N3CCN(C)CC3)CCCCC2)cc1C | . | .
COc1cccc(NC(=O)CSC2=Nc3ccccc3C3=NC(CCC(=O)NCCc4ccccc4)C(=O)N23)c1 (configuration not stated) | . | ?
SMILES | Cruzain inh Det | Cruzain noTriton
Cc1cccc(N2CCN(C(=O)CCn3c(=O)c4cccn4c4cccnc43)CC2)c1C | . | .
Cc1ccc(S(=O)(=O)N2CCCc3cc(NS(=O)(=O)c4cccc(Cl)c4)ccc32)cc1 | . | 25µM
COc1ccc(-c2csc(-c3c(N)c(C(=O)c4ccccc4)n4ccccc34)n2)cc1OC | . | .
O=C(Nc1nnc(-c2ccc3c(c2)OCCO3)o1)c1ccc(Cc2ccccc2)cc1 | . | 13µM
O=C(Nc1ccc2ccccc2c1)c1nn(C23CC4CC(CC(C4)C2)C3)cc1Br | . | 10µM
Cc1cccc(C(=O)Nc2nc3nc(-c4ccccc4)cc(=O)n3[nH]2)c1 | . | .
CN1CCN(c2ccccc2NC(=O)c2ccc(-c3ccc(Cl)cc3Cl)o2)CC1 | . | .
CCN(CC)CCCNC(=O)C(=O)Nc1ccc2nc3n(c(=O)c2c1)CCCCC3 | . | .
COc1ccc(OC)c(NC(=O)Cn2c(=O)n(-c3ccc(Cl)cc3)c(=O)c3c(C)c(C)sc32)c1 | . | .
CC(=O)N1CCCc2cc(S(=O)(=O)N3CCC(C(=O)NCc4cccc(C)c4)CC3)ccc21 | . | .
CC(C)(C)CC(C)(C)NC(=S)Nc1ccc(S(=O)(=O)N2CCOCC2)cc1 | . | ?
CCOC(=O)c1cnc2cc(-c3ccc(Cl)cc3)nn2c1N | . | 10µM
CCOC(=O)CC(=O)CSc1nc2c(c(-c3cccs3)c1C#N)CCC2 | . | .
COc1ccc(-c2nc(-c3ccccc3)c(-c3ccccc3)[nH]2)cc1Br | . | 3.2µM
COc1cccc(OCCCn2cc(/C=C3/C(=N)N4C=C(C)SC4=NC3=O)c3ccccc32)c1 | . | 12.6µM
Cc1ccc(NC(=O)Cn2cc(S(=O)(=O)N3CCN(c4ccccc4F)CC3)c3ccccc3c2=O)cc1F | . | 7.9µM
CCCCCCC(=O)N=Nc1c(O)[nH]c2ccc([N+](=O)[O-])cc12 | . | 25.1µM
CN1CCN(c2cc(N3CCc4ccccc4C3)c(F)cc2[N+](=O)[O-])CC1 | . | .

Bioassay records (PubChem)
